Results on 91 compounds are retold here after PubChem BioAssay AID1476 (National Center for Advancing Translational Sciences (NCATS), 2009).

In all, about 200,000 compounds went through this assay and about 4,500 (2.2%) were called active. Inconclusive results (about 12%) are left out. The sample holds actives, similar compounds and a random draw of the others, so the mix is not that of the screen. A number with no mark means an inactive call. The call rests on the fitted dose curve; in most records, active means well fitted inhibition curve with a large enough effect; inconclusive means small, poorly fitted or top-dose-only effect, or effect the other way; inactive means flat fitted curve, though single readings scatter.
Potency means the concentration at half of the fitted maximal effect.

Sequence of Cruzipain (Trypanosoma cruzi) (P25779 123-467 limits assumed): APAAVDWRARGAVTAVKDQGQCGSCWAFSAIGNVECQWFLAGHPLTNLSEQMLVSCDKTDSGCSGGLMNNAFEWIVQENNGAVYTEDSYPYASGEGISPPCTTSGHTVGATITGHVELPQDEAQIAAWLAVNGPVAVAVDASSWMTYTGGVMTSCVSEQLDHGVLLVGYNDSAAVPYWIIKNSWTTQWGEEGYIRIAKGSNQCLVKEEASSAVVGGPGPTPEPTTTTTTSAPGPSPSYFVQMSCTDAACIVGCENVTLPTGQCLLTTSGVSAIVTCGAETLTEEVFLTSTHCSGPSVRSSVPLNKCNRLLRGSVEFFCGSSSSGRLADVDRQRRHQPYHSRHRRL

The target in this assay is Cruzipain (Trypanosoma cruzi) (UniProt P25779). Briefly: qHTS Assay for Promiscuous and Specific Inhibitors of Cruzain (without detergent). Further: nearly all actives have a fitted effect of over 40% in size.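 On max response, negative = inhibition: plate controls were enzyme without inhibitor for no effect and buffer without enzyme for full effect.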 As to conditions: purified cruzain, Z-FR-AMC fluorescence, no detergent. The procedure, abridged:
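Purified cruzain at 1.5 nM, pre-incubated 15 min with compound at room temperature in 100 mM sodium acetate pH 5.5, 5 mM DTT, 0.00005% Triton X-100. Reaction started with 2 uM Z-FR-AMC; AMC fluorescence increase over 60 s gives rate.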
For `CCOC(=O)N1CCc2c(sc3c2c(=O)n(Cc2ccccc2)c(=O)n3CC(=O)Nc2cccc(C)c2)C1`, the max response, negative = inhibition was -13.3%.

For `CCOC(=O)c1c(NC(=S)NC(=O)c2ccco2)sc2c1CCCC2`, the Potency is 12.6 µM (active).

On to `Cc1ccccc1NC(=O)Cn1c(=O)n(CCc2ccccc2)c(=O)c2ccccc21`, for which the max response, negative = inhibition was -10.6%.

Take `COc1ccc(Br)cc1C(=O)NC(=S)Nc1cc(-c2nc3ccccc3[nH]2)ccc1C`: the Potency is 10 µM (active).

Turning to `O=C(Nc1ccccc1)c1ccc2c(c1)OCO2`, the max response, negative = inhibition was 1.37%.

In the case of `O=C1N(Cc2ccccc2)c2ccc(Cl)cc2C1(O)c1c[nH]c2ccccc12` (stereo unspecified), the max response, negative = inhibition is 18.9%.

For `CCOc1ccc(NC(=O)CSc2c3c(nc4ccccc24)CCCC3)cc1`, the max response, negative = inhibition is 1.83%.

Turning to `O=C(c1ccc2c(c1)N(Cc1ccc(Cl)cc1)C(=O)c1ccccc1S2(=O)=O)N1CCCCC1`, the max response, negative = inhibition was 0.0442%.

As for `C/C(=C\c1ccco1)C1Nc2cccc3cccc(c23)N1`, the Potency was 3.16 µM (active).

As to `COc1cc2c(cc1O)C(SC)=NC(C)(C)C2`, the max response, negative = inhibition is -12.8%.

Take `CSc1cccc(NC(=O)CN2C(=O)CCc3cc(S(=O)(=O)N4CCCCC4)ccc32)c1`: the max response, negative = inhibition is -6.74%.

Consider `O=C(Nc1ccc2c(c1)OCO2)c1ccc(N2C(=O)c3ccccc3C2=O)cc1`, for which the Potency was 6.31 µM (active).

In the case of `Cc1ccc(C)c(N2CCN(C(c3ccccc3)c3nnc(-c4ccccc4)o3)CC2)c1` (stereo unspecified), the max response, negative = inhibition is -12.6%.

For `O=C(Nc1nc(-c2ccncc2)cs1)C1COc2ccccc2O1` (stereo unspecified), the max response, negative = inhibition is -4.88%.

As to `c1ccc(-c2csc(N3CCc4ccccc4C3)n2)cc1`, the Potency was 25.1 µM (active).

Regarding `CN(Cc1ccccc1)c1ccc(-c2nc(-c3ccccc3)no2)cc1[N+](=O)[O-]`, the max response, negative = inhibition was -0.924%.

As to `COc1cc(OC)c(NC(=O)c2c3c(nn2C)-c2ccccc2SC3)cc1Cl`, the max response, negative = inhibition was -6.8%.

Consider `COc1ccc(-c2nnc(SC(C)C#N)o2)cc1` (stereo unspecified), for which the max response, negative = inhibition is 2.59%.

`Cc1cc(C)c2nc(NC(=O)C3CCCO3)sc2c1` (stereo unspecified): the max response, negative = inhibition was 0.42%.

On to `Cc1cc(F)ccc1NC1(c2ccccc2)C(=O)c2ccccc2C1=O`, for which the max response, negative = inhibition is -5.27%.

As for `COc1cccc2cc(-c3nc(Cl)c4c5c(sc4n3)CC(C)CC5)c(=O)oc12` (stereo unspecified), the max response, negative = inhibition was -8.92%.

Regarding `Cc1nnc(NC(=O)CSc2nc3c([nH]c4ccccc43)c(=O)n2-c2cccc(Cl)c2)s1`, the max response, negative = inhibition was 2.35%.

Regarding `COc1ccc(NC(=O)Cn2c(=O)n(CCC(C)C)c(=O)c3cccnc32)cc1Cl`, the max response, negative = inhibition is -5%.

With `CCCc1nc2ccccc2c(C(=O)OCC(=O)c2ccc3c(c2)NC(=O)CO3)c1CC`, the max response, negative = inhibition was -2.97%.

On to `C=CCCC(=O)Nc1nc(C)c(-c2csc(Nc3ccc(Cl)cc3)n2)s1`, for which the Potency is 12.6 µM (active).

Consider `CCCc1cc(=O)[nH]c(SCC(=O)c2cc(C)n(CCC)c2C)n1`, for which the max response, negative = inhibition was -4.28%.

On to `C=CCN1C(=O)C(O)(CC(=O)c2ccc(Cl)cc2)c2ccccc21` (stereo unspecified), for which the Potency is 12.6 µM (active).

For `Cc1cc(C)cc(NC(=O)CSc2nc3nccnc3c(=O)n2CCc2c[nH]c3ccccc23)c1`, the max response, negative = inhibition was -2.15%.

For `CC(Sc1nc2ccccc2c(=O)n1Cc1ccco1)C(=O)c1ccccc1` (stereo unspecified), the max response, negative = inhibition is -8.72%.

For the compound `COc1ccc(OC)c(Nc2nc(-c3ccc(O)c(O)c3)cs2)c1`, the max response, negative = inhibition is -16.7%.

On to `CC(C)OCCCNc1ncnc2c1[nH]c1ccc(F)cc12`, for which the max response, negative = inhibition was -22.4%.

As to `CCc1ccc(-c2cc(C(=O)NCc3ccco3)c3ccccc3n2)s1`, the max response, negative = inhibition is -8.4%.

Turning to `COc1ccc2cc(CNc3ccc(OC)c(OC)c3)c(=O)n(CC(=O)Nc3ccccc3F)c2c1`, the max response, negative = inhibition was 13.9%.

`COc1ccc(-c2onc(C)c2C)cc1S(=O)(=O)NCC1CCN(Cc2cccc(F)c2)CC1`: the max response, negative = inhibition was 0.417%.

Regarding `O=c1cc2nc(-c3ccccc3)nc(SCCOc3ccc(Cl)cc3)n2[nH]1`, the max response, negative = inhibition was 8.61%.

For the compound `Cc1nc(-c2ccc(NC(=O)c3cccs3)cc2)cs1`, the max response, negative = inhibition is -25.5%.

Take `CN(C(=O)c1ccc2c(c1)N(Cc1cccc(Cl)c1)C(=O)c1ccccc1S2=O)C1CCCCC1` (stereo unspecified): the max response, negative = inhibition was -3.62%.

Consider `CCCCC(=O)N/N=C(\C)CC(=O)Nc1cc(Cl)ccc1OC`, for which the max response, negative = inhibition is 7.24%.

Consider `CCC(=O)N1c2ccccc2CC1C(=O)N1CCN(c2ccccc2)CC1` (stereo unspecified), for which the max response, negative = inhibition was 7.34%.

In the case of `COc1ccc(CCNC(=O)Cn2c(=O)n(-c3ccccc3)c(=O)c3c(C)c(C)sc32)cc1OC`, the max response, negative = inhibition was -8.34%.

Turning to `O=C(Nc1ccc2nc(SCC(=O)N3CCc4ccccc43)sc2c1)c1ccccc1F`, the max response, negative = inhibition was -3.59%.

`Cc1ccc(-n2c(C)cc(/C=N\NC(=O)CC(=O)NC(C)C)c2C)cc1`: the max response, negative = inhibition is -4.29%.

With `O=C(Nc1nc(-c2ccc3c(c2)OCO3)cs1)c1ccncc1`, the max response, negative = inhibition was -29.2%.

On to `COc1cc2c(cc1OC)C(COc1ccc(F)cc1)N(C(=O)c1ccccc1F)CC2` (stereo unspecified), for which the max response, negative = inhibition is 28.1%.

In the case of `Cc1ccc(C(=O)c2c(NC(=O)c3ccccc3)sc(C)c2C)cc1`, the max response, negative = inhibition was -26.9%.

For `COc1ccccc1OCCCn1c(-c2ccc(Cl)cc2)nc2ccccc2c1=O`, the max response, negative = inhibition was 3.21%.

Regarding `O=C(CN1CCc2ccccc21)NC(c1ccccc1)c1ccccc1`, the Potency is 25.1 µM (active).

Consider `CCc1nn(CCCC(=O)NCc2ccccc2OC)c(=O)c2cc3occc3n12`, for which the max response, negative = inhibition is -6.49%.

Regarding `O=S(=O)(Nc1ccc2nc(-c3cccc(Cl)c3)oc2c1)c1ccccc1`, the max response, negative = inhibition was 5.84%.

For the compound `CNC(=S)N/N=C/c1ccc(OCc2ccccc2)c(Br)c1`, the Potency was 25.1 µM (active).

On to `CCOC(=O)CSc1nnc(NC(=O)c2cccc(S(=O)(=O)N3CCCCC3)c2)s1`, for which the Potency was 20 µM (active).

For `C=C(C)COc1ccc(-c2n[nH]c(C)c2-c2ccccc2)c(O)c1`, the max response, negative = inhibition was -10.5%.

On to `O=C(Nc1ccccc1)/C(=C/c1ccc([N+](=O)[O-])cc1)NC(=O)c1ccccc1`, for which the Potency was 10 µM (active).

In the case of `Cc1ccc(OCCCC(=O)Nc2ccc(N3CCOCC3)cc2)cc1`, the max response, negative = inhibition was -0.526%.

With `Cc1nc(Nc2ccc3c(c2)OCCO3)c2nnn(Cc3ccccc3Cl)c2n1`, the max response, negative = inhibition was -5.56%.

Turning to `COc1ccc(C(=O)c2c(C)oc3cc([N+](=O)[O-])c(O)c([N+](=O)[O-])c23)cc1`, the max response, negative = inhibition is -3.8%.

As for `Cc1nn2c(=O)cc(COC(=O)CNC(=O)c3ccc(F)cc3)nc2s1`, the max response, negative = inhibition was -12.1%.

Take `O=C1OCCN1C(=O)[C@H]1[C@H](c2ccc(Cl)cc2)C(c2cccc(Cl)c2)=NN1c1ccc(Br)cc1`: the Potency was 8.91 µM (active).

On to `COc1ccc(C(=O)Nc2ccccc2C(=O)N/N=C/c2ccccc2OC)cc1`, for which the Potency was 25.1 µM (active).

For the compound `COC(=O)c1sccc1NC(=O)c1cc(OC)c(OC)c(OC)c1`, the max response, negative = inhibition was 13.7%.

As for `COc1ccccc1N1CCN(C(=O)c2cc(-c3ccc(Cl)c(Cl)c3)on2)CC1`, the Potency was 25.1 µM (active).

On to `N#CCSc1nc2c(c(=O)n1Cc1ccccc1)C1(CCCC1)Cc1ccccc1-2`, for which the Potency was 12.6 µM (active).

For `CCn1c(/C=N/NC(=O)c2ccc(OC)cc2)nc2ccccc21`, the max response, negative = inhibition is -22.8%.

For the compound `CCn1c2ccccc2c2cc(NC(=O)COC(=O)c3cc(S(=O)(=O)N4CCCCC4)ccc3Cl)ccc21`, the Potency is 6.31 µM (active).

On to `O=C(CSc1oc(-c2ccco2)nc1S(=O)(=O)c1ccc(Cl)cc1)c1ccccc1`, for which the max response, negative = inhibition was 10.2%.

On to `Cc1ccc(Cc2nc3ccccc3nc2SCC(=O)Nc2cccc(C(F)(F)F)c2)cc1`, for which the max response, negative = inhibition is -25%.

Consider `O=C(Cn1c(=O)n(-c2ccc(F)cc2)c(=O)c2sc3ccccc3c21)NC1CCCC1`, for which the max response, negative = inhibition is -5.91%.

Turning to `Cc1ccccc1CNC(=O)c1ccc(NC(=O)N2CCCCc3ccccc32)cc1`, the max response, negative = inhibition was -9.89%.

On to `Cc1ccc(-c2cc(C(=O)Oc3ccccc3Cl)no2)cc1C`, for which the max response, negative = inhibition was 0.973%.

`Cc1cccc(NC(=O)N2CCN(C)c3ncccc32)c1C`: the max response, negative = inhibition was 2.65%.

Take `CCOC(=O)c1cn(CC(=O)Nc2ccc(C(C)C)cc2)nn1`: the max response, negative = inhibition was 3.14%.

For the compound `CCc1nn(CC(=O)N2CCN(c3cccc(C(F)(F)F)c3)CC2)c(=O)c2cc3occc3n12`, the max response, negative = inhibition was -20.3%.

In the case of `CCOC(=O)c1sc(=S)n(-c2cccc(OC)c2)c1N`, the max response, negative = inhibition was -7.85%.

For `Cc1cccc(N=C2NC(=O)/C(=C/c3cn(C)c4ccccc34)S2)c1`, the Potency was 31.6 µM (active).

`COC(=O)c1ccc(CSc2nnc(NC(C)C)s2)cc1`: the max response, negative = inhibition was 5.53%.

For `CCOC(=O)c1cccc(NS(=O)(=O)c2cc(-c3cnc(C)o3)ccc2OC)c1`, the max response, negative = inhibition was 1.23%.

For `Cc1n[nH]c(=O)n1-c1ccc(Oc2ccccc2)cc1`, the max response, negative = inhibition is 4.55%.

Turning to `O=C(CN1CCN(c2ccc(Cl)cc2)CC1)N1CCCC1`, the max response, negative = inhibition was -5.28%.

On to `Cc1ccc(NC(=O)C2CCCN2S(=O)(=O)c2cccc3cccnc23)c(C)c1` (stereo unspecified), for which the max response, negative = inhibition was -5.43%.

Turning to `Cc1ccccc1N1CCN(CCCOc2ccc3c(C)cc(=O)oc3c2)CC1`, the max response, negative = inhibition was -15.8%.

For `COC(=O)Cc1ccc(NC(=S)NCc2ccc(Cl)cc2)cc1`, the max response, negative = inhibition was -2.73%.

On to `CCOC(=O)CNC(=O)c1cc2c(=O)n3cccc(C)c3nc2s1`, for which the max response, negative = inhibition is -17.8%.

With `COc1ccccc1CNC(=O)CCCCn1c(=O)c2ccccc2n(CC(=O)Nc2cc(Cl)ccc2C)c1=O`, the max response, negative = inhibition was -2.88%.

Consider `O=C1CN(c2nc(-c3ccccc3)c3cc(Br)ccc3n2)c2ccccc2N1`, for which the Potency was 12.6 µM (active).

Regarding `O=C(CCSCc1ccccc1F)N1CCN(c2ccc(Cl)cc2)CC1`, the max response, negative = inhibition is 2.72%.

Turning to `CCOC(=O)c1cc2sccc2n1Cc1ccc(C#N)cc1`, the max response, negative = inhibition was -11.1%.

In the case of `CCNC(=S)N(CCc1c(C)[nH]c2ccc(C)cc12)Cc1ccco1`, the max response, negative = inhibition is -13.2%.

Take `Cc1ccc(N2C(=O)C3C(c4ccccc4)(C2=O)C3(c2ccccc2)c2ccccc2)cc1` (stereo unspecified): the Potency is 25.1 µM (active).

With `Cc1ccc(Cl)cc1NC(=O)CSc1nccn1C`, the max response, negative = inhibition is 1.47%.

`Cc1cccc(Cn2c(=O)n(CCC(=O)NCCc3ccc(Cl)cc3)c(=O)c3sccc32)c1`: the max response, negative = inhibition is 0.837%.

In the case of `O=C(c1ccc(CN2CCOCC2)cc1)N1CCN(c2ccccc2F)CC1`, the max response, negative = inhibition is -4.12%.
